Structures are written as SMILES. The full ranking holds about 1,500 compounds; the median of “Inhibition index” is about 0.17, and the highest 2% start at about 1.3. The sample holds the highest values, similar compounds and a random draw of the others, so the mix is not that of the screen.

The subject of the test is SARS-CoV-2. Kind of test: Inhibition of cell viability relative to arbidol control (inhibition index > 1 indicates higher activity) measured by fluorescence (OD590nm) in Vero E6 cells infected with SARS-CoV-2 (strain BavPat1) at MOI 0.002 after 72hrs. The test is classed as functional, Chlorocebus sabaeus, Vero C1008.
For the compound `CC(=O)[C@H]1CC[C@H]2[C@@H]3CCC4=CC(=O)CC[C@]4(C)[C@H]3CC[C@]12C` [PROGESTERONE], the Inhibition index is 0.4087.
As for `CCOc1ccc2nc(S(N)(=O)=O)sc2c1` [ETHOXZOLAMIDE], the figure is 2.099; as for `Nc1nc(/C(=C/CC(=O)O)C(=O)N[C@@H]2C(=O)N3C(C(=O)O)=CCS[C@H]23)cs1` [CEFTIBUTEN], 0.07268.
For `C#C[C@]1(OC(C)=O)CC[C@H]2[C@@H]3CCC4=CC(=NO)CC[C@@H]4[C@H]3CC[C@@]21CC`, the Inhibition index is reported as -0.3327.
For `CN(C)CCC(c1ccc(Br)cc1)c1ccccn1.O=C(O)/C=C\C(=O)O` (stereo unspecified) [BROMPHENIRAMINE MALEATE], the Inhibition index is on record as 0.3833.
As for `O=C(NC1CCN(CCCCC2(C(=O)NCC(F)(F)F)c3ccccc3-c3ccccc32)CC1)c1ccccc1-c1ccc(C(F)(F)F)cc1` [LOMITAPIDE], the figure is -0.295.
For `O=C1CN(/N=C/c2ccc(-c3ccc([N+](=O)[O-])cc3)o2)C(=O)[N-]1.[Na+]` [DANTROLENE SODIUM] the value was 0.3986; for `Cl.Cl.NCCc1cc[nH]n1`, 0.03591; for `CC[N+](C)(C)Cc1ccccc1Br.Cc1ccc(S(=O)(=O)[O-])cc1` [BRETYLIUM TOSYLATE], 0.2627.
Compound `CCOC(=O)C(C)(N)Cc1cc(I)c(Oc2cc(I)c(O)c(I)c2)c(I)c1.Cl` (stereo unspecified) had an Inhibition index of 0.3664.
For `N[C@@H]1CONC1=O` [CYCLOSERINE] the value was 1.427; for `CC(C)(C)NCC(O)c1ccc(O)c(CO)c1` (stereo unspecified) [ALBUTEROL], 0.0995; for `CC(C)(CO)[C@@H](O)C(=O)NCCCC(=O)O.CC(C)(CO)[C@@H](O)C(=O)NCCCC(=O)O.[Ca+2]`, 0.08003.
For `C=C[C@H]1CN2CC[C@H]1C[C@H]2[C@H](OC(=O)OCC)c1ccnc2ccc(OC)cc12` [QUININE ETHYLCARBONATE] the value was 0.6435; for `Cl.NCCc1ccc(O)c(O)c1` [DOPAMINE HYDROCHLORIDE], 1.056.
As for `CC(C)(O/N=C(\C(=O)N[C@@H]1C(=O)N2C(C(=O)[O-])=C(C[n+]3ccccc3)CS[C@H]12)c1csc(N)n1)C(=O)O.O.O.O.O.O`, the figure is 0.06868; as for `CC[C@H]1OC(=O)[C@H](C)[C@@H](O[C@H]2C[C@@](C)(OC)[C@@H](O)[C@H](C)O2)[C@H](C)[C@@H](O[C@@H]2O[C@H](C)C[C@H](N(C)C)[C@H]2O)[C@](C)(O)C[C@@H](C)[C@@H]2N[C@@H](COCCOC)O[C@H]([C@H]2C)[C@]1(C)O` [DIRITHROMYCIN], 0.105.
Take `CC[C@H](C)[C@H](NC(=O)[C@H](Cc1ccc(O)cc1)NC(=O)[C@@H](NC(=O)[C@H](CCCNC(=N)N)NC(=O)[C@@H](N)CC(=O)O)C(C)C)C(=O)N[C@@H](Cc1c[nH]cn1)C(=O)N1CCC[C@H]1C(=O)N[C@@H](Cc1ccccc1)C(=O)O.O=C(O)C(F)(F)F`: the Inhibition index is recorded as 0.4608.
For `CN[C@@H]1[C@@H](O)[C@@H](O[C@@H]2[C@@H](O)[C@H](O[C@H]3O[C@H](CN)CC[C@H]3N)[C@@H](N)C[C@H]2N)OC[C@]1(C)O.CN[C@@H]1[C@@H](O)[C@@H](O[C@@H]2[C@@H](O)[C@H](O[C@H]3O[C@H]([C@@H](C)N)CC[C@H]3N)[C@@H](N)C[C@H]2N)OC[C@]1(C)O.CN[C@@H]1[C@@H](O)[C@@H](O[C@@H]2[C@@H](O)[C@H](O[C@H]3O[C@H]([C@@H](C)NC)CC[C@H]3N)[C@@H](N)C[C@H]2N)OC[C@]1(C)O.O=S(=O)(O)O` the value was 0.01806; for `CCOc1ccc2ccccc2c1C(=O)N[C@@H]1C(=O)N2[C@@H]1SC(C)(C)[C@@H]2C(=O)[O-].O.[Na+]` [NAFCILLIN SODIUM], 0.3633.
`CCC(=O)O[C@@H]1CC(=O)O[C@H](C)C/C=C/C=C/[C@H](O)[C@H](C)C[C@H](CC=O)[C@H](O[C@@H]2O[C@H](C)[C@@H](O[C@H]3C[C@@](C)(O)[C@@H](OC(=O)CC)[C@H](C)O3)[C@H](N(C)C)[C@H]2O)[C@H]1OC` [MIDECAMYCIN] displayed an Inhibition index of 0.09553.
For `CN[C@H](CC(C)C)C(=O)N[C@H]1C(=O)N[C@@H](CC(N)=O)C(=O)N[C@H]2C(=O)N[C@H]3C(=O)N[C@H](C(=O)N[C@H](C(=O)O)c4cc(O)cc(O)c4-c4cc3ccc4O)[C@H](O)c3ccc(c(Cl)c3)Oc3cc2cc(c3O[C@@H]2O[C@H](CO)[C@@H](O)[C@H](O)[C@H]2O[C@H]2C[C@](C)(N)[C@H](O)[C@H](C)O2)Oc2ccc(cc2Cl)[C@H]1O.Cl` the value was 0.05858.
For `COc1ccc(C[C@@H]2c3cc(OC)c(OC)cc3CC[N@+]2(C)CCC(=O)OCCCCCOC(=O)CC[N@@+]2(C)CCc3cc(OC)c(OC)cc3[C@H]2Cc2ccc(OC)c(OC)c2)cc1OC.O=S(=O)([O-])c1ccccc1.O=S(=O)([O-])c1ccccc1` [CISATRACURIUM BESYLATE] the value was 1.338; for `CC(C)=C/C(C)=N/Nc1nncc2ccccc12` [BUDRALAZINE], 1.549.
For `C/C(=C(\CCOC(=O)c1ccccc1)SS/C(CCOC(=O)c1ccccc1)=C(\C)N(C=O)Cc1cnc(C)nc1N)N(C=O)Cc1cnc(C)nc1N` the value was 1.055; for `CCOC(=O)[C@H](CCc1ccccc1)N[C@@H](C)C(=O)N1[C@H](C(=O)O)C[C@H]2CCCC[C@@H]21` [TRANDOLAPRIL], 0.1383; for `Cc1cc(/C=C/c2ccc3cc(N(C)C)ccc3[n+]2C)c(C)n1-c1ccccc1.Cc1cc(/C=C/c2ccc3cc(N(C)C)ccc3[n+]2C)c(C)n1-c1ccccc1.O=C([O-])c1cc2ccccc2c(Cc2c(O)c(C(=O)[O-])cc3ccccc23)c1O` [PYRVINIUM PAMOATE], -0.3469.
Turning to `Cl.Oc1ccc2c3c1O[C@H]1[C@@H](O)CC[C@@]4(O)[C@@H](C2)N(CC2CCC2)CC[C@]314` [NALBUPHINE HYDROCHLORIDE], the Inhibition index is recorded as 0.2089.
For `CN(C)CCCSC(=N)N.Cl.Cl` the value was 1.382.
For `CCN(CC)Cc1cc(Nc2ccnc3cc(Cl)ccc23)ccc1O.Cl.Cl.O.O` [AMODIAQUINE HYDROCHLORIDE] the value was 0.1282; for `CCN(CC)CCOC(=O)C(c1ccccc1)c1ccccc1.Cl` [ADIPHENINE HYDROCHLORIDE], 0.1368; for `CN(C)CCOC(=O)C(c1ccccc1)C1(O)CCCC1.Cl` (stereo unspecified) [CYCLOPENTOLATE HYDROCHLORIDE], 1.136.
For `Cl.Nc1c2c(nc3ccccc13)CCCC2` [TACRINE HYDROCHLORIDE] the value was 1.442; for `COc1ccc(CC2c3cc(OC)c(OC)cc3CC[N+]2(C)CCC(=O)OCCCCCOC(=O)CC[N+]2(C)CCc3cc(OC)c(OC)cc3C2Cc2ccc(OC)c(OC)c2)cc1OC.O=S(=O)([O-])c1ccccc1.O=S(=O)([O-])c1ccccc1` (stereo unspecified) [ATRACURIUM BESYLATE], 0.8693; for `CC1(C)S[C@@H]2[C@H](NC(=O)[C@H](N)c3ccccc3)C(=O)N2[C@H]1C(=O)OC1OC(=O)c2ccccc21.Cl` (stereo partly specified) [TALAMPICILLIN HYDROCHLORIDE], 0.5053.
`Cl.O=C(OCC(O)CO)c1ccccc1Nc1ccnc2cc(Cl)ccc12` (stereo unspecified) had an Inhibition index of 0.07624.
For `CNC1(C)C2CCC(C2)C1(C)C.Cl` (stereo not drawn) [MECAMYLAMINE HYDROCHLORIDE] the value was 0.674; for `CCN(CC)CCCC(C)Nc1ccnc2cc(Cl)ccc12.O=P(O)(O)O.O=P(O)(O)O` (stereo unspecified) [CHLOROQUINE PHOSPHATE], 1.351.
For `Clc1ccc(CCC(Cn2ccnc2)Sc2c(Cl)cccc2Cl)cc1.O=[N+]([O-])O` (stereo unspecified) [BUTOCONAZOLE NITRATE] the value was -0.1062; for `COc1cccc2c1C(=O)c1c(O)c3c(c(O)c1C2=O)C[C@@](O)(C(=O)CO)C[C@@H]3O[C@H]1C[C@H](N)[C@H](O)[C@H](C)O1.Cl` [DOXORUBICIN HYDROCHLORIDE], -0.06911; for `CC(C)NC[C@@H](O)c1ccc(O)c(O)c1.O=C(O)C(O)C(O)C(=O)O`, 0.1733.
As for `CC(C)(C)NC[C@H](O)COc1cccc2c1CCCC2=O.Cl` [LEVOBUNOLOL HYDROCHLORIDE], the figure is 0.5259.
Compound `CCN(CC)CC(=O)Nc1c(C)cccc1C.Cl` returned an Inhibition index of -0.01364.
Consider `CN1CCN(CCCN2c3ccccc3Sc3ccc(C(F)(F)F)cc32)CC1.Cl.Cl` [TRIFLUOPERAZINE HYDROCHLORIDE], for which the Inhibition index is -0.1697.
For `CC(COc1ccccc1)NC(C)C(O)c1ccc(O)cc1.Cl` (stereo not drawn) [ISOXSUPRINE HYDROCHLORIDE] the value was -0.02068.
As for `CN(C)C(=N)NC(=N)N.Cl` [METFORMIN HYDROCHLORIDE], the figure is 0.00269; as for `CC(=O)N[C@@H](CC(=O)O)C(=O)N[C@@H](CCC(=O)O)C(=O)O` [ISOSPAGLUMIC ACID], 0.8884; as for `Cc1cc(C(C)(C)C)c(O)c(C)c1CC1=NCCN1.Cl` [OXYMETAZOLINE HYDROCHLORIDE], 0.08485.
As for `C[C@]12Cc3c[nH]nc3C[C@@H]1CC[C@@H]1[C@@H]2CC[C@@]2(C)[C@H]1CC[C@]2(C)O` [STANOZOLOL], the figure is 0.4173.
`C[C@]12CCC3=C4CCC(=O)C=C4CC[C@H]3[C@@H]1CC[C@@]2(O)CC#N` [DIENOGEST] had an Inhibition index of 0.1822.
For `Nc1ncnc2c1ncn2[C@@H]1O[C@H](COP(=O)(O)O)[C@@H](O)[C@H]1O.O` the value was 0.1161; for `CC[C@H]1OC(=O)[C@H](C)[C@@H](O[C@H]2C[C@@](C)(OC)[C@@H](O)[C@H](C)O2)[C@H](C)[C@@H](O[C@@H]2O[C@H](C)C[C@H](N(C)C)[C@H]2O)[C@](C)(O)C[C@@H](C)CN(C)[C@H](C)[C@@H](O)[C@]1(C)O` [AZITHROMYCIN], 1.487.
For `CC(=O)OCC1=C(C(=O)[O-])N2C(=O)[C@@H](NC(=O)Cc3cccs3)[C@H]2SC1.[Na+]` [CEPHALOTHIN SODIUM] the value was 0.1149; for `CCC(=O)O[C@]1(C(=O)SCF)[C@H](C)C[C@H]2[C@@H]3C[C@H](F)C4=CC(=O)C=C[C@]4(C)[C@@]3(F)[C@@H](O)C[C@@]21C` [FLUTICASONE PROPIONATE], 0.5757.
As for `CN1CCN2c3ccccc3Cc3ccccc3C2C1.Cl` (stereo unspecified) [MIANSERIN HYDROCHLORIDE], the figure is 0.175; as for `C=CC[C@]1(O)CC[C@H]2[C@@H]3CCC4=CC(=O)CCC4=C3C=C[C@@]21C` [ALTRENOGEST], 0.8504; as for `Cl.Nc1nc2ccc(OC(F)(F)F)cc2s1`, 0.04491.
As to `COc1ccc(-c2noc(CC(=O)O)c2-c2ccc(OC)cc2)cc1` [MOFEZOLAC], the Inhibition index came to 0.1442.
Take `Cl.N=C(N)NC(=N)NCCc1ccccc1` [PHENFORMIN HYDROCHLORIDE]: the Inhibition index is -0.07157.
For `Cl.O.O.O=C1CC[C@@]2(O)[C@H]3Cc4ccc(O)c5c4[C@@]2(CCN3CC2CC2)[C@H]1O5` the value was 0.1496; for `COc1cccc(N(C)C(=S)Oc2ccc3c(c2)CCCC3)n1` [LIRANAFTATE], 0.6869.
